Results filed as inconclusive are left out. Values without a mark were called inactive. The source made the active and inactive calls. Calls follow the shape of the dose curve; as a rule, active = well fitted inhibition curve with a large enough effect; inconclusive = small, poorly fitted or top-dose-only effect; inactive = flat fitted curve, though single readings scatter.
Assays:
[1] = Drug repurposing screens with cells derived from glioblastoma tumor samples (AID 1345199); conditions: GBM patient neurospheres viability, ATP luminescence, 48 h; also: nearly all actives have a fitted effect of over 40% in size
Method in brief: (§1)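 Primary testing used CD133+ neurospheres from four GBM patients, seven concentrations, 48 h exposure and ATP-based viability; confirmation added three slower-growing patient lines.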

astro = control astrocytes; assay: as above; conditions: viability, ATP luminescence, 48 h; series mostly up to 45.9 µM
Method in brief: as §1

[2] = at 45.9 µM (top of the series), tumour line B
[3] = at 45.9 µM (top of the series), tumour line D
[4] = at 46.1 µM (top of the series), tumour line C
[5] = at 20 µM (top of the series), tumour line C
[6] = at 21.2 µM (top of the series), tumour line B
[7] = at 46 µM (top of the series), tumour line A
% is scaled to controls: 0 for no effect and ±100 for the full control effect; potency is read from the fitted curve at half-maximal effect.

**Q.** For `O=C1N=C2SCCN2C(=O)C1Cc1ccc(Cl)cc1` (stereo unspecified), which activity, negative = cell killing [1, 2] is on record?
**A.** -17.4%

**Q.** And the activity, negative = cell killing [1, 3]?
**A.** -11.7%

**Q.** What about the activity, negative = cell killing [1, 4] of the same compound?
**A.** -2.54%

**Q.** And the Potency (astro)?
**A.** inactive

**Q.** For `CCCCCCCCCCCCCCCCCC[N+](C)(C)CCC[Si](OC)(OC)OC`, which activity, negative = cell killing [1, 2] is on record?
**A.** -16.4%

**Q.** What about the activity, negative = cell killing [1, 3] of the same compound?
**A.** -4.63%

**Q.** And the activity, negative = cell killing [1, 4]?
**A.** -7.69%

**Q.** What about the Potency (astro) of the same compound?
**A.** inactive

**Q.** Which results are given for `Cc1ncc(C[n+]2csc(CCOP(=O)(O)OP(=O)(O)O)c2C)c(N)n1`?
**A.** activity, negative = cell killing [1, 2]: -10%; activity, negative = cell killing [1, 3]: -6.5%; activity, negative = cell killing [1, 4]: 18.5%; Potency (astro): inactive

**Q.** Which activity, negative = cell killing [1, 2] does the source give for `C=CCN1CCCC1CNC(=O)c1cc(S(N)(=O)=O)cc(OC)c1OC` (stereo unspecified) here?
**A.** -7.52%

**Q.** And the activity, negative = cell killing [1, 3]?
**A.** -19.4%

**Q.** And the Potency ([1]; tumour line A)?
**A.** 35.5 µM (active)

**Q.** And the Potency (astro)?
**A.** inactive

**Q.** For `C=CC[N@@+]12CC[C@@]34c5ccccc5N5/C=C6/[C@H]7C[C@H]8[C@@]9(CC[N@@+]8(CC=C)C/C7=C/CO)c7ccccc7N(/C=C(/[C@@H](C[C@@H]31)/C(=C\CO)C2)[C@H]54)[C@@H]69`, which activity, negative = cell killing [1, 5] is on record?
**A.** -3.52%

**Q.** And the activity, negative = cell killing [1, 6]?
**A.** -8.94%

**Q.** What about the activity, negative = cell killing ([1]; at 21.2 µM (top of the series), tumour line D) of the same compound?
**A.** 3.96%

**Q.** What about the Potency (astro) of the same compound?
**A.** inactive

**Q.** Which activity, negative = cell killing [1, 2] does the source give for `O=C(O)/C=C/C(=O)Nc1ccc(S(=O)(=O)Nc2nccs2)cc1` here?
**A.** -4.39%

**Q.** What about the activity, negative = cell killing [1, 3] of the same compound?
**A.** -8.87%

**Q.** What about the activity, negative = cell killing [1, 4] of the same compound?
**A.** -5.24%

**Q.** What about the Potency (astro) of the same compound?
**A.** inactive

**Q.** Which activity, negative = cell killing [1, 2] does the source give for `CC(=O)N[C@@H](C=O)[C@@H](O)[C@H](O)[C@H](O)CO` here?
**A.** -6.52%

**Q.** What about the activity, negative = cell killing [1, 3] of the same compound?
**A.** -3.57%

**Q.** What about the activity, negative = cell killing [1, 4] of the same compound?
**A.** -2.77%

**Q.** And the Potency (astro)?
**A.** inactive

**Q.** What does the source list for `Cc1nc(NS(=O)(=O)c2ccc(N)cc2)nc(C)c1Br`?
**A.** activity, negative = cell killing [1, 2]: -13%; activity, negative = cell killing [1, 3]: -4.79%; activity, negative = cell killing [1, 7]: -28.7%; Potency (astro): inactive

**Q.** With `O=C(O)COc1ccccc1/C=N/NC(=O)c1ccncc1` as the compound, how does the activity, negative = cell killing [1, 2] read?
**A.** -7.55%

**Q.** What about the activity, negative = cell killing [1, 3] of the same compound?
**A.** 5.85%

**Q.** What about the activity, negative = cell killing [1, 4] of the same compound?
**A.** -10.4%

**Q.** And the Potency (astro)?
**A.** inactive

**Q.** Which results are given for `O=S(=O)(O)CC(S)CS` (stereo unspecified)?
**A.** activity, negative = cell killing [1, 2]: -24.2%; activity, negative = cell killing [1, 3]: -0.499%; activity, negative = cell killing [1, 4]: -22%; Potency (astro): inactive

**Q.** Which activity, negative = cell killing [1, 2] does the source give for `CCOc1ccc(S(=O)(=O)O)c2cccnc12` here?
**A.** -12%

**Q.** What about the activity, negative = cell killing [1, 3] of the same compound?
**A.** -2.86%

**Q.** And the activity, negative = cell killing [1, 4]?
**A.** -26.7%

**Q.** What about the Potency (astro) of the same compound?
**A.** inactive

**Q.** What does the source list for `CC12CCC(C1)C(C)(C)C2=O` (stereo unspecified)?
**A.** activity, negative = cell killing [1, 2]: -4.04%; activity, negative = cell killing [1, 3]: -4.98%; activity, negative = cell killing [1, 4]: 19.6%; Potency (astro): inactive

**Q.** Which activity, negative = cell killing [1, 2] does the source give for `CN(Cc1ccccc1)Cc1ccccc1` here?
**A.** -11.4%

**Q.** And the activity, negative = cell killing [1, 3]?
**A.** 6.3%

**Q.** What about the activity, negative = cell killing [1, 4] of the same compound?
**A.** -21.1%

**Q.** What about the Potency (astro) of the same compound?
**A.** inactive

**Q.** Which activity, negative = cell killing [1, 5] does the source give for `CN1CCN(C(c2ccccc2)c2ccc(Cl)cc2)CC1` (stereo unspecified) here?
**A.** 3.89%

**Q.** And the activity, negative = cell killing [1, 6]?
**A.** -16.8%

**Q.** What about the Potency ([1]; tumour line A) of the same compound?
**A.** 11.2 µM (active)

**Q.** And the Potency (astro)?
**A.** inactive

**Q.** What does the source list for `CCc1ccc(S(=O)(=O)O)cc1`?
**A.** activity, negative = cell killing [1, 2]: 3.64%; activity, negative = cell killing [1, 3]: -9.65%; activity, negative = cell killing [1, 4]: -22.1%; Potency (astro): inactive

**Q.** Which activity, negative = cell killing [1, 2] does the source give for `CC/C=C\C/C=C\C/C=C\C/C=C\C/C=C\CCCC(=O)O` here?
**A.** -9.54%

**Q.** And the activity, negative = cell killing [1, 3]?
**A.** -0.692%

**Q.** And the activity, negative = cell killing [1, 4]?
**A.** -8.93%

**Q.** And the Potency (astro)?
**A.** inactive

**Q.** For `NCC[C@H](O)C(=O)N[C@@H]1C[C@H](N)[C@@H](O[C@H]2O[C@H](CN)[C@@H](O)[C@H](O)[C@H]2O)[C@H](O)[C@H]1O[C@H]1O[C@H](CO)[C@@H](O)[C@H](N)[C@H]1O`, which activity, negative = cell killing [1, 2] is on record?
**A.** -16.5%

**Q.** What about the activity, negative = cell killing [1, 3] of the same compound?
**A.** -17.9%

**Q.** And the activity, negative = cell killing [1, 4]?
**A.** -4.11%

**Q.** And the Potency (astro)?
**A.** inactive

**Q.** What does the source list for `C[C@@H](O)[C@H]1C(=O)N2C(C(=O)[O-])=C(SC3Cn4cnc[n+]4C3)[C@H](C)[C@H]12` (stereo partly specified)?
**A.** activity, negative = cell killing [1, 2]: -14.6%; activity, negative = cell killing [1, 3]: -27.3%; activity, negative = cell killing [1, 4]: -6.91%; Potency (astro): inactive

**Q.** Which activity, negative = cell killing [1, 2] does the source give for `O=C(O)CCCC/C=C(\c1ccccc1)c1cccnc1` here?
**A.** -6.07%

**Q.** What about the activity, negative = cell killing [1, 3] of the same compound?
**A.** -10.6%

**Q.** And the activity, negative = cell killing [1, 4]?
**A.** -17.1%

**Q.** What about the Potency (astro) of the same compound?
**A.** inactive

**Q.** Which activity, negative = cell killing [1, 2] does the source give for `O=C1c2ccccc2C(=O)C1c1ccc(F)cc1` here?
**A.** -20.2%

**Q.** And the activity, negative = cell killing [1, 3]?
**A.** -13.5%

**Q.** And the activity, negative = cell killing [1, 7]?
**A.** -45.8%

**Q.** And the Potency (astro)?
**A.** inactive

**Q.** Which results are given for `COc1ccc(C(=O)c2ccc(C)cc2)c(O)c1`?
**A.** activity, negative = cell killing [1, 2]: -19.8%; activity, negative = cell killing [1, 3]: -4.36%; activity, negative = cell killing [1, 4]: -21.4%; Potency (astro): inactive

**Q.** What does the source list for `C[C@@H]1C[C@H]2[C@@H]3CCC4=CC(=O)C=C[C@]4(C)[C@@]3(F)[C@@H](O)C[C@]2(C)[C@@]1(O)C(=O)COC(=O)c1cccc(S(=O)(=O)O)c1`?
**A.** activity, negative = cell killing [1, 2]: -14.3%; activity, negative = cell killing [1, 3]: -16.1%; activity, negative = cell killing [1, 7]: -5.39%; Potency (astro): inactive

**Q.** Which activity, negative = cell killing [1, 2] does the source give for `CO/N=C(\C(=O)N[C@@H]1C(=O)N2C(C(=O)[O-])=C(C[n+]3ccc(N)n3CCO)CS[C@H]12)c1csc(N)n1` here?
**A.** -6.9%

**Q.** And the activity, negative = cell killing [1, 3]?
**A.** -6.66%

**Q.** And the activity, negative = cell killing [1, 4]?
**A.** -25.8%

**Q.** What about the Potency (astro) of the same compound?
**A.** inactive

**Q.** With `CCC[C@@H]1C[C@@H](C(=O)N[C@@H]([C@H]2O[C@H](SC)[C@H](O)[C@@H](O)[C@H]2O)[C@H](C)Cl)N(C)C1` as the compound, how does the activity, negative = cell killing [1, 2] read?
**A.** 1.77%

**Q.** What about the activity, negative = cell killing [1, 3] of the same compound?
**A.** -7.32%

**Q.** And the activity, negative = cell killing [1, 7]?
**A.** -25.1%

**Q.** And the Potency (astro)?
**A.** inactive

— PubChem BioAssay (NCATS)
